High-throughput results: PubChem, National Center for Advancing Translational Sciences (NCATS)
Hits are enriched below; roughly 5.3% of the tested compounds scored in any of these assays.
JMJD2A Tudor inh = qHTS Assay for Inhibitors of JMJD2A-Tudor Domain; AlphaScreen JMJD2A-Tudor / H3K4me3 peptide binding; Potency, µM (doses to about 114 µM), without a hit: at the highest dose activity change, negative = inhibition, most hits filed as inhibitors; actives 4.4% (n = 390,000); further: potency means the concentration at half of the fitted maximal effect; on the % scale 0 is the no-effect control and ±100 the full control effect; nearly all actives have a fitted effect of over 50% in size
TDP1 inh = qHTS Assay for Inhibitors of Tyrosyl-DNA Phosphodiesterase (TDP1) | AID 485290, 2010 | Tyrosyl-DNA phosphodiesterase 1 (Homo sapiens), Q9NUW8 | Potency, µM (top dose mostly 130 µM), for inactives: at the highest dose activity change, negative = inhibition, actives largely listed as inhibitors | recombinant TDP1, AlphaScreen DNA substrate cleavage | actives 0.28% (n = 350,000); further: potency means the concentration at half of the fitted maximal effect; on the % scale 0 is the no-effect control and ±100 the full control effect; nearly all actives have a fitted effect of over 40% in size
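Recombinant E. coli-expressed Tdp1 (1 nM) preincubated with compound 15 min at RT, then 5'-biotin/3'-phosphotyrosine-FITC DNA substrate (15 nM) added for 5 min. AlphaScreen beads (10 ug/ml) added, 10 min RT; tyrosine-FITC cleavage read as signal loss.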
CtBP-E1A inh = qHTS Assay for Inhibitors of the CtBP/E1A Interaction; CtBP / adenovirus E1A interaction (AlphaScreen); activity change, % (test concentration not listed); AID 651724, 2012; actives 0.49% (n = 340,000); AlphaScreen GST-E1A/His-CtBP binding, 1536-well; stronger effect = lower value; in the data active means activity change below about -65%; inconclusive means mostly about -30% to -63%; further: on the % scale 0 is the no-effect control and ±100 the full control effect
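AlphaScreen with 125 nM GST-E1A and 125 nM His-CtBP (5X stocks) in Tris pH 8.0, 300 mM NaCl, BSA, Tween 20, TCEP. Compounds preincubated 2 h at 37 deg C, then glutathione donor/nickel acceptor beads added for 1 h at 37 deg C in dark.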
BAZ2B block = qHTS Assay for Inhibitors of BAZ2B; actives 4.4% (n = 360,000); AlphaScreen BAZ2B-H3K14Ac peptide displacement; Potency, µM (highest dose often 114 µM), without a hit: at the highest dose activity change, negative = inhibition, actives largely listed as inhibitors; Bromodomain adjacent to zinc finger domain protein 2B (Homo sapiens), Q9UIF8; further: potency means the concentration at half of the fitted maximal effect; on the % scale 0 is the no-effect control and ±100 the full control effect; nearly all actives have a fitted effect of over 60% in size
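BAZ2B (50 nM) with biotin-H3(5-23)K14Ac peptide (50 nM) in PBS pH 7.4, 0.01% Tween-20, preformed 30 min, then compound 30 min at room temperature; top concentration 110uM. AlphaScreen streptavidin donor/nickel chelate acceptor beads (10 ug/mL final), 20 min dark, signal read.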
HP1b binding inh = HTS for Inhibitors of HP1-beta Chromodomain Interactions with Methylated Histone Tails. AlphaScreen HP1-beta / biotin-H3K9me3 peptide binding. Potency, µM (top dose mostly 114 µM), for inactives: at the highest dose activity change, negative = inhibition, usual class: inhibitors. actives 0.56% (n = 390,000); further: potency means the concentration at half of the fitted maximal effect; nearly all actives have a fitted effect of over 70% in size
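Compound inhibition of the preformed complex between 50 nM HP1-beta and 50 nM biotinylated H3K9me3 peptide was read by AlphaScreen. Buffer was PBS pH 7.4 with 0.01% Tween-20. Incubations ran 30 min at room temperature, with 10 ug/mL donor/acceptor beads.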
Six1-Eya2 inh = qHTS Assay for Inhibitors of the Six1/Eya2 Interaction. Homeobox protein SIX1 (Homo sapiens) + Protein phosphatase EYA2 (Homo sapiens), …. AlphaScreen GST-Six1/His-Eya2 binding, biochemical; stronger effect = lower value. activity change, % (no concentration beside the values). actives 0.56% (n = 360,000); in the data active means activity change below about -65%; inconclusive means mostly about -30% to -63%; further: on the % scale 0 is the no-effect control and ±100 the full control effect
Target sequence (O00167 whole entry, looked up): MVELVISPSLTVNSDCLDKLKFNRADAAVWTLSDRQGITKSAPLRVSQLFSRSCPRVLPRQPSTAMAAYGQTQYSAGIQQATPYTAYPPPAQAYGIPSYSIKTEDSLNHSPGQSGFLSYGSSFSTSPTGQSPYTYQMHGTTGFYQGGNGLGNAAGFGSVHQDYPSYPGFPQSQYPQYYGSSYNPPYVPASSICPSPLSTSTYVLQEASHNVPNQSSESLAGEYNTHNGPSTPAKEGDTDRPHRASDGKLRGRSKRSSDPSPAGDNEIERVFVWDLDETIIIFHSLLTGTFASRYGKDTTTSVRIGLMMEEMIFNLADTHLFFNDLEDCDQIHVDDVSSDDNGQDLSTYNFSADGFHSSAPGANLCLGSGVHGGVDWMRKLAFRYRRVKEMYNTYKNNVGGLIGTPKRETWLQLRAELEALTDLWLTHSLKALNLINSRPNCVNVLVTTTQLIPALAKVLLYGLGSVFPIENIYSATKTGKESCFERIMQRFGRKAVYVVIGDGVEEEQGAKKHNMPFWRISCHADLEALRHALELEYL
Target sequence (Q15475 whole entry, looked up): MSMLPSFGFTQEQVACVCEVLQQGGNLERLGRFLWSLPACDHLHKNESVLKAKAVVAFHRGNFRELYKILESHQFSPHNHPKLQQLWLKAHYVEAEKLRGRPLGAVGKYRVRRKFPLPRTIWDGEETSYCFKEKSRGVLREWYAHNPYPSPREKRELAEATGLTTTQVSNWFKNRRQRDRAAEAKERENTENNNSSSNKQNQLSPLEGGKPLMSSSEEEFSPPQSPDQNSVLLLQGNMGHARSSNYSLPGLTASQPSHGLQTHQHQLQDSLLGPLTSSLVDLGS
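Six1/Eya2 binding was read as AlphaScreen signal after compounds were pinned into GST-Six1 plus His-tagged Eya2 (5X stock 250/500 nM) in pH 8.0 Tris/NaCl/TCEP buffer, beads added, then incubated 1 h, 37 C, dark.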
* marks the source's active call; other numbers are inactive results; ? = inconclusive; nt = no result given; [ ] = dose if it differs, or a comment. Unless noted, the call rests on the fitted dose curve; in most records, active means well fitted inhibition curve with a large enough effect; inconclusive means small, poorly fitted or top-dose-only effect; inactive means no such curve, though single readings can be large or run the other way.

SMILES	JMJD2A Tudor inh	TDP1 inh	CtBP-E1A inh	BAZ2B block	HP1b binding inh	Six1-Eya2 inh
O=C(Nc1ccc(-n2nncc2-c2ccco2)cc1)c1cc2ccccc2oc1=O	?	40µM*	-4	?	87%	-2
COc1ccc(NC(=O)C(C)Sc2cc(-c3ccccc3)nc(C)n2)cc1Cl (stereo not drawn)	11%	-6%	nt	1%	49%	nt
Cc1cccnc1Nc1nc(-c2ccccn2)cs1	45µM*	12%	-95*	14µM*	20%	-78*
Cc1ccc(CNc2ccc3c(c2)OCO3)c(C)c1	nt	10%	nt	45µM*	nt	nt
O=[N+]([O-])c1cccc(S(=O)(=O)NCCCn2ccnc2)c1	-23%	nt	-1	50µM*	1%	1
C=CCNC(=S)N/N=C/c1cn(C)c2ccccc12	56µM*	nt	-8	-25%	?	-21
Cc1nn(-c2ccccc2)c2c1C(c1ccc(Br)s1)C(C#N)=C(N)O2 (stereo not drawn)	13µM*	10%	nt	11µM*	?	15
CC1(C)Cc2[nH]c(=S)c(C#N)cc2CO1	6.3µM*	6%	-3	25µM*	-19%	-1
O=C1C(F)=CC(COC(c2ccccc2)(c2ccccc2)c2ccccc2)OC1n1cc(F)c(=O)[nH]c1=O (stereo not drawn)	50µM*	nt	2	nt	-13%	-22
CC(C)Cn1c(C23CC4CC(CC(C4)C2)C3)n[nH]c1=S	56µM*	nt	0	?	23%	-7
CCCCS(=O)CC(O)CSc1nc(-c2ccc(OC)cc2)cc(-c2ccccc2)c1C#N (stereo not drawn)	-1%	2%[2.28 µM]	nt	2%	55%	nt
O=C1c2cc(S(=O)(=O)N3CCOCC3)ccc2-c2ccc(S(=O)(=O)N3CCOCC3)cc21	-26%	0%	nt	nt	28%	nt
COc1cccc(NC(=S)N/N=C2/CCCCc3ccccc32)c1	?	9%	?	40µM*	-29%	-21
O=C(NC1CCCCC1NC(=O)c1ccco1)c1ccco1 (stereo not drawn)	3%	0%	1	-1%	49%	-2
Brc1ccc(CNc2cc3c(cc2Br)OCCO3)cc1	?	10%	-20	32µM*	?	?
O=C1C(C2=NC(C(=O)O)C3C(=O)N(c4ccccc4)C(=O)C23)=C(O)c2ccccc21 (stereo not drawn)	16µM*	2%	-1	-22%	2%	12
O=C(CSc1ccc(-c2ccccn2)nn1)N1CCCC1	3.2µM*	-3%	5	7.1µM*	-13%	-92*
COc1cccc(CNS(=O)(=O)c2ccc(-c3cc(C(F)(F)F)on3)s2)c1	-11%	0%	nt	11%	24%	nt
C#CCOCCOCCOCCNc1nc(N2CCN(C(=O)[C@H](CCCCN)n3cc(CN)nn3)CC2)nc(N2CCN(C(=O)[C@H](CCC(=O)O)n3cc([C@@H](N)CCSC)nn3)CC2)n1	89µM*	0%	-7	nt	6%	-3
CCOc1ccc(Nc2nc(Cc3nnc(SCC(=O)O)o3)cs2)cc1	89µM*	-7%	1	?	2%	-15
CCC(C)NC(=O)c1ccc2c(c1)N(Cc1ccccc1)C(=O)c1ccccc1S2(=O)=O (stereo not drawn)	-14%	5%	nt	-4%	31%	nt
Cc1ccc(-n2nc3ccc(N)cc3n2)cc1C	-25%	nt	nt	50µM*	-12%	-8
O=C(O)/C=C/C(=O)NNC(=O)c1ccccc1Br	-34%	3%	7	?	16%	4
CSc1cccc(NS(=O)(=O)c2ccc3[nH]cc(C(=O)N4CCCCCC4)c(=O)c3c2)c1	-26%	2%	nt	nt	22%	nt
Cc1ccc(OCCC(=O)Nc2ccc(F)c(Cl)c2)cc1	11%	0%	2	6%	64%	6
